From PubChem BioAssay (NCI)
“And” between values parts separate entries of the source, which are not always exact repeats. Equal values may be shown once. The panel holds about 83,000 compounds, 20% with a hit somewhere; the sample as a whole holds those more often.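 Cells were grown in 96-well plates and exposed to the test compound at a single concentration for 48 hours; results are reported as percent growth, with values below 10 considered active.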 The source made the active and inactive calls.

Columns and labels:
Test in all cases: NCI-60 one-dose screen, 48 h (100 = growth as untreated, 0 = no growth, -100 = all killed)
NCI-H226 lung = conditions: 10 µM
NCI-H322M lung = conditions: 10 µM
HOP-62 NSCLC = conditions: 10 µM
NCI-H460 lung = conditions: 10 µM
786-0 renal = conditions: 10 µM
COLO 205 colon = conditions: 10 µM
DU-145 prostate = conditions: 10 µM
SF-268 CNS = conditions: 10 µM
SF-295 CNS = conditions: 10 µM
SF-539 CNS = conditions: 10 µM
HCT-15 colon = conditions: 10 µM
SNB-75 CNS = conditions: 10 µM
SNB-19 CNS = conditions: 10 µM
U251 CNS = conditions: 10 µM
PC-3 prostate = conditions: 10 µM
EKVX NSCLC = conditions: 10 µM
UO-31 renal = conditions: 10 µM
ACHN renal = conditions: 10 µM
HL-60(TB) leukemia = conditions: 10 µM unless noted
CCRF-CEM leukemia = conditions: 10 µM

| Compound | growth (NCI-H226 lung) | growth (NCI-H322M lung) | growth (HOP-62 NSCLC) | growth (NCI-H460 lung) | growth (786-0 renal) | growth (COLO 205 colon) | growth (DU-145 prostate) | growth (SF-268 CNS) | growth (SF-295 CNS) | growth (SF-539 CNS) | growth (HCT-15 colon) | growth (SNB-75 CNS) | growth (SNB-19 CNS) | growth (U251 CNS) | growth (PC-3 prostate) | growth (EKVX NSCLC) | growth (UO-31 renal) | growth (ACHN renal) | growth (HL-60(TB) leukemia) | growth (CCRF-CEM leukemia) |
| --- | --- | --- | --- | --- | --- | --- | --- | --- | --- | --- | --- | --- | --- | --- | --- | --- | --- | --- | --- | --- |
| CC1=C2C(=C[C@@](C)(COC(=O)c3ccc(S(=O)(=O)F)cc3)[C@@H]2OC(=O)c2ccc(S(=O)(=O)F)cc2)C(=O)[C@](C)(O)C12CC2 | -6.08% (active) | 9.18% (active) | -20.3% (active) | 0.279% (active) | -44.2% (active) | -78.1% (active) | 5.79% (active) | 2.06% (active) | 1.3% (active) | -4.86% (active) | 0.515% (active) | -8.24% (active) | 21.5% (inactive) | -21.5% (active) | 16.2% (inactive) | 23.6% (inactive) | -13.7% (active) | -15.8% (active) | 8.8% (active) | 36.3% (inactive) |
| COc1cc2c(O[C@@H]3OC[C@H](OC(C)=O)[C@H](OC(C)=O)[C@H]3O)c3c(c(-c4ccc5c(c4)OCO5)c2cc1OC)C(=O)OC3 | 2.53% (active) | 61.5% (inactive) | 36.9% (inactive) | 10.7% (inactive) | 20% (inactive) | 5.65% (active) | 43% (inactive) | 42.4% (inactive) | -43% (active) | 25.6% (inactive) | 1.41% (active) | 6.09% (active) | 58.7% (inactive) | 28.5% (inactive) | 26.5% (inactive) | 39.5% (inactive) | 50% (inactive) | 29% (inactive) | 26% (inactive) | 20.1% (inactive) |
| C/C=C/CC(C)C(O)[C@H](NC(=O)[C@@H]1CCCN1C(=O)C(C)(C)NC(=O)CCCCCCCCC)C(=O)N[C@@](C)(CC)C(=O)N[C@@H](CCC(N)=O)C(=O)N[C@H](CCC(N)=O)C(=O)NC(C)(C)C(=O)NC(C)(C)C(=O)N[C@@H](CCC(N)=O)C(=O)N[C@H](CC(C)C)C(=O)N[C@H](CO)CC(C)C (some centres undefined) | -0.538% (active) and 75.5% (inactive) | 31% (inactive) and 67.6% (inactive) | -12.3% (active) and 28.3% (inactive) | -56.6% (active) and 12.7% (inactive) | -39.5% (active) and 25.2% (inactive) | -10.4% (active) and 50.9% (inactive) | -94.5% (active) and -42.1% (active) | -77% (active) and 4.8% (active) | -64.6% (active) and -30.2% (active) | -69.3% (active) and 12% (inactive) | 38% (inactive) and 89.3% (inactive) | -55.9% (active) and -38.8% (active) | -28.9% (active) and 35.2% (inactive) | -89.3% (active) and 13.7% (inactive) | 21.4% (inactive) and 32.4% (inactive) | 0.155% (active) and 23% (inactive) | 39.1% (inactive) and 62.6% (inactive) | 40.3% (inactive) and 68.4% (inactive) | 1.3% (active) and 79.5% (inactive) | 14.7% (inactive) and 49.4% (inactive) |
| Cc1ccc(CNc2nc3ccc(OC/C(=C/F)CN)cc3o2)cn1 | 90.3% (inactive) | 105% (inactive) | 72.9% (inactive) | 93.7% (inactive) | 92.3% (inactive) | 111% (inactive) | 88.4% (inactive) | 89.8% (inactive) | 99.9% (inactive) | 94.9% (inactive) | 112% (inactive) | 55.5% (inactive) | 98.8% (inactive) | 110% (inactive) | 98.3% (inactive) | 61.7% (inactive) | 58.4% (inactive) | 99% (inactive) | 141% (inactive) | 105% (inactive) |
| CCCCCCCCCC(=O)N[C@@](C)(CC)C(=O)N1CCC[C@H]1C(=O)N[C@@H](CC(C)C)C(=O)N[C@@](C)(CC)C(=O)N[C@@H](CCC(N)=O)C(=O)N[C@H](CCC(N)=O)C(=O)NC(C)(C)C(=O)NC(C)(C)C(=O)N[C@@H](CCC(N)=O)C(=O)N[C@H](CC(C)C)C(=O)N[C@H](CO)CC(C)C | -71.9% (active) and -72.7% (active) | -94.9% (active) and -60.9% (active) | -74.3% (active) and -67.3% (active) | -77.3% (active) and -76.8% (active) | -78.5% (active) and -80.4% (active) | -63.2% (active) and -52.1% (active) | -99.1% (active) and -81.9% (active) | -80.5% (active) and -64.9% (active) | -91.7% (active) and -90.9% (active) | -97.2% (active) and -100% (active) | -77.8% (active) and -78.1% (active) | -90.8% (active) and -96.3% (active) | -93.9% (active) and -99.6% (active) | -75.9% (active) and -77.1% (active) | -87.2% (active) and -63.7% (active) | -86.7% (active) and -89.1% (active) | -96.4% (active) and -89.3% (active) | -93% (active) and -98.4% (active) | -61.8% (active) and -23.6% (active) | -38.9% (active) and -40.9% (active) |
| O=C(CCCc1ccc(N(CCCl)CCCl)cc1)OCc1ccccc1 | 90.3% (inactive) | 103% (inactive) | 84.2% (inactive) | 53.1% (inactive) | 99% (inactive) | 98% (inactive) | 96.7% (inactive) | 80.4% (inactive) | 87.7% (inactive) | 85.2% (inactive) | 88.6% (inactive) | 84.9% (inactive) | 95.9% (inactive) | 89.2% (inactive) | 83.2% (inactive) | 101% (inactive) | 83.6% (inactive) | 50.6% (inactive) | 68.7% (inactive) | 82.1% (inactive) |
| C=C1[C@@H](C)C2[C@H](Cc3ccccc3)NC(=O)[C@]23[C@H](OC(C)=O)/C=C/[C@@](C)(O)C(=O)[C@@H](C)C/C=C/[C@H]3[C@@H]1O (some centres undefined) | 53.4% (inactive) | 87.9% (inactive) | 9.38% (active) | 26.3% (inactive) | 28.8% (inactive) | 35% (inactive) | 48% (inactive) | 34.5% (inactive) | 51.4% (inactive) | 24% (inactive) | 45.8% (inactive) | -10.7% (active) | 50.4% (inactive) | 29.1% (inactive) | 69.4% (inactive) | 50.5% (inactive) | -14.6% (active) | 41.9% (inactive) | 31.7% (inactive) | 48.7% (inactive) |
| C[C@@H]1C[C@H]2C(=O)O[C@@H](C)C(NC(=O)[C@H](Cc3cc(F)cc(F)c3)NC(=O)Nc3ccc(OS(=O)(=O)F)cc3)C(=O)N3CCC[C@H]3C(=O)N3CCO[C@H](C)[C@H]3C(=O)N[C@@H](CO)C(=O)N2C1 (some centres undefined) | -3.99% (active) | 54% (inactive) | 33% (inactive) | 17% (inactive) | 42.7% (inactive) | -19.1% (active) | 28% (inactive) | 33.2% (inactive) | 11.4% (inactive) | 39.5% (inactive) | 82.9% (inactive) | 34.4% (inactive) | 24.2% (inactive) | 29.6% (inactive) | 19.9% (inactive) | 34% (inactive) | 88.7% (inactive) | 93.5% (inactive) | 13.3% (inactive) | 34.1% (inactive) |
| CC(C)(O)/C=C/C(=O)[C@](C)(O)[C@H]1[C@H](O)C[C@@]2(C)[C@H]3CC=C4[C@@H](C[C@H](O)C(=O)C4(C)C)[C@]3(C)C(=O)C[C@]12C | 12.7% (inactive) | 32.3% (inactive) | 5.78% (active) | 15.6% (inactive) | 1.91% (active) | 34.3% (inactive) | 14% (inactive) | -3.28% (active) | 7.51% (active) | -31.5% (active) | 7.53% (active) | -39.4% (active) | 8.14% (active) | 0.229% (active) | 11.4% (inactive) | 18.4% (inactive) | -52.7% (active) | -1.68% (active) | -3.29% (active) | 3.53% (active) |
| CC1=C[C@H]2O[C@@H]3C[C@H]4OC(=O)/C=C\C=C\[C@H]([C@@H](C)O)OCC/C(C)=C/C(=O)OC[C@@]2(CC1)[C@]4(C)[C@]31CO1 | -50.5% (active) | -19% (active) | -42.9% (active) | -7.38% (active) | -43.6% (active) | -62.3% (active) | -17.5% (active) | -1.73% (active) | -37.5% (active) | -39.2% (active) | -18.6% (active) | -50.1% (active) | -6.9% (active) | -17.3% (active) | -23.9% (active) | -25.1% (active) | -29.4% (active) | -16.1% (active) | -44.9% (active) | -11.5% (active) |
| CC1=C(CCC=NNC(N)=O)C2=C(C)C3(CC3)[C@@](C)(O)C(=O)C2=C1 | -41.6% (active) | -16.2% (active) | -55.2% (active) | -29.2% (active) | -37.6% (active) | -86.4% (active) | -9.85% (active) | -17.8% (active) | -6.5% (active) | -58.5% (active) | -16.6% (active) | -63.9% (active) | 3.45% (active) | 4.6% (active) | 1.22% (active) | -12.8% (active) | -29.1% (active) | -10.3% (active) |  | 26.6% (inactive) |
| C/C=C\C(=O)O[C@@H]1CC2O[C@@H]3C=C(C)C(=O)C[C@]3(C)[C@]1(C)[C@]21CO1 | -20.5% (active) | -11% (active) | -32.6% (active) | 0.808% (active) | -20.2% (active) | -55.3% (active) | -15.1% (active) | 0.463% (active) | -18.2% (active) | -31.9% (active) | -5% (active) | -14.8% (active) | -10.5% (active) | -11% (active) | -2.85% (active) | -2.36% (active) | -12.4% (active) | -28.6% (active) | -47.3% (active) | -12.8% (active) |
